This is an account of results in PubChem BioAssay (NCI).

About 79,000 compounds went through this panel and 15% of them were active in at least one assay; those are over-represented in the sample as a whole. A number with no mark means an inactive call. The source made the active and inactive calls. Rule as the data show it: active = growth inhibition above about 70%; inactive = the rest.

Experiment [1] can be described thus: NCI Yeast Anticancer Drug Screen. Data for the rad50 strain (AID 155).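 Also: 0% = growth of vehicle-only cultures of the same strain.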 The following applies: S. cerevisiae rad50 strain growth inhibition; at 50.0 µM; active compounds read high. The method, boiled down: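 DNA repair mutant yeast, compound exposure, growth read-out; inhibition is taken relative to vehicle.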
Experiment [2] can be described thus: NCI Yeast Anticancer Drug Screen. Data for the mec2-1 strain (AID 157). The following applies: S. cerevisiae mec2-1 strain, at 50.0 µM, active compounds read high. The procedure, abridged: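 Each compound was tested on mec2-1 yeast, a strain altered in DNA damage repair or cell cycle control. Growth inhibition is reported relative to vehicle.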
The nature of experiment [3]: NCI Yeast Anticancer Drug Screen. Data for the sgs1 mgt1 strain (AID 161).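 Also: 0% = growth of cultures given vehicle only.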 Conditions: S. cerevisiae sgs1 mgt1 strain, at 50.0 µM, active compounds read high. The procedure, abridged: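 Mutant yeast exposed to compound; growth scored against vehicle-only wells.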
Experiment [4] can be described thus: NCI Yeast Anticancer Drug Screen. Data for the cln2 rad14 strain (AID 165).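 Also: 0% = growth equal to vehicle treated cultures.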 The following applies: S. cerevisiae cln2 rad14 strain, at 50.0 µM, active compounds read high. The procedure, abridged:
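Test compounds were added to cln2 rad14 yeast cultures; inhibition of growth was then determined by comparison with vehicle treatment.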

Experiment [5] is described as follows: NCI Yeast Anticancer Drug Screen. Data for the bub3 strain (AID 167). The following applies: S. cerevisiae bub3 mutant strain, at 50.0 µM, active compounds read high. The procedure, abridged:
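In this screen, a yeast mutant lacking normal mitotic checkpoint function is challenged with compound. Relative growth versus vehicle gives the inhibition value.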

The nature of experiment [6]: NCI Yeast Anticancer Drug Screen. Data for the mlh1 rad18 strain (AID 175). Conditions: S. cerevisiae mlh1 rad18 strain growth inhibition; at 50.0 µM; active compounds read high. The method, boiled down:
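Inhibition values reflect reduced growth of mutant yeast versus vehicle-treated controls following compound exposure; the mutations affect DNA damage repair.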

Regarding `O=C1NCCc2c1sc1ccccc21`, the growth inhibition in experiment [1] was -9.95%; in experiment [2], 2.45%; in experiment [3] it was -0.95%; in experiment [4], 1.5%; in experiment [5] it was -1.05%; in experiment [6], -6.9%.
Regarding `CCOc1ccc(N=Nc2ccc3oc(=O)c(C(=O)Nc4ccc(OC)cc4)cc3c2)cc1`, the growth inhibition is 11.4% in experiment [1]; 5.9% in experiment [2]; -17.7% in experiment [3]; -22.1% in experiment [4]; 0.8% in experiment [5]; 11.6% in experiment [6].
For the molecule `O=[N+]([O-])c1ccccc1N=Nc1c(O)[nH]c2c(Cl)cc(Cl)cc12`, the growth inhibition in experiment [1] was -25.9%; in experiment [2], -35.6%; in experiment [3], -31.9%; in experiment [4], -16.2%; in experiment [5], -45.4%; in experiment [6], -47.4%.
For `Cc1nc(-c2cc([N+](=O)[O-])cc([N+](=O)[O-])c2)oc1-c1ccccc1`, the growth inhibition in experiment [1] is -15.2%; in experiment [2] it was -1.95%; in experiment [3], -7.35%; in experiment [4], 13%; in experiment [5], -3.25%; in experiment [6] it was -3.4%.
On to `CCOC(=O)c1[nH]c2ccc(O)c3c2c1CCC3=O`, for which the growth inhibition in experiment [1] was 30.6%; in experiment [2], -4.15%; in experiment [3], -3.6%; in experiment [4], 13.1%; in experiment [5], 6.4%; in experiment [6], 16.5%.
In the case of `COC(=O)c1cncn1C1CC1`, the growth inhibition was 8.25% in experiment [1]; -7.1% in experiment [2]; -3.2% in experiment [3]; -58.5% in experiment [4]; -2.95% in experiment [5]; -8.2% in experiment [6].
On to `Cc1cc(C(C)(C)CC(=O)O)cc(C)c1C`, for which the growth inhibition in experiment [1] was 60.6%; in experiment [2], 37.4%; in experiment [3], 27.6%; in experiment [4], 43.6%; in experiment [5], 54%; in experiment [6] it was 56.3%.
Consider `O=c1[nH]cc(COCC(F)(F)C(F)(F)C(F)(F)C(F)F)c(=O)[nH]1`, for which the growth inhibition in experiment [1] was -1.35%; in experiment [2], -14.9%; in experiment [3], -3.7%; in experiment [4], 0.5%; in experiment [5], -17.5%; in experiment [6], 1.2%.
For the molecule `COc1cccc(Oc2c(O)c3ccc(OC)cc3oc2=O)c1`, the growth inhibition in experiment [1] is 1%; in experiment [2] it was 11.2%; in experiment [3], -2.1%; in experiment [4] it was 27.2%; in experiment [5] it was 0.05%; in experiment [6], 8.75%.
For `COc1ccc2nc(NCN3C(=O)c4ccccc4C3=O)sc2c1`, the growth inhibition in experiment [1] is 5.05%; in experiment [2], -4.05%; in experiment [3], -19.1%; in experiment [4] it was 26.9%; in experiment [5], 9.9%; in experiment [6], -5.5%.
As for `O=C(O)CCSc1ccccc1[N+](=O)[O-]`, the growth inhibition in experiment [1] was 31.6%; in experiment [2], -8.6%; in experiment [3], 23.4%; in experiment [4] it was -10.3%; in experiment [5], -0.9%; in experiment [6], 19.9%.
In the case of `CCCCCCCC/C=C/CCCCCCCC(=O)O`, the growth inhibition was -25% in experiment [1]; -37.2% in experiment [2]; -20.6% in experiment [3]; -16.8% in experiment [4]; -16.2% in experiment [5]; -50.9% in experiment [6].
With `Cc1ccc(S(=O)(=O)/C=C(\I)c2ccc([N+](=O)[O-])cc2)cc1`, the growth inhibition was 98.8% (active) in experiment [1]; 99.2% (active) in experiment [2]; 99.3% (active) in experiment [3]; 98.8% (active) in experiment [4]; 98.9% (active) in experiment [5]; 99.1% (active) in experiment [6].
For the molecule `[Mn].[NH-]C(CSSCC(N)C(=O)O)C(=O)O` (stereo not given), the growth inhibition in experiment [1] was -2.45%; in experiment [2] it was -0.4%; in experiment [3] it was -1%; in experiment [4], 5.5%; in experiment [5], 22.6%; in experiment [6], 9%.
As for `CCCCCCCCCC1=C(C#N)C(=O)OCCN1C`, the growth inhibition in experiment [1] is -12.9%; in experiment [2], -2.7%; in experiment [3] it was 0.05%; in experiment [4], -22.1%; in experiment [5], -11.4%; in experiment [6], 3.6%.
For `Cc1ccc(N=Nc2ccc(C)cc2NC(=O)Nc2cc(C)ccc2C)cc1`, the growth inhibition was -3.7% in experiment [1]; 8.05% in experiment [2]; 27% in experiment [3]; -10.9% in experiment [4]; 26.1% in experiment [5]; -10.4% in experiment [6].
Take `CCCN(CCC)NC(=O)c1ccc(N=NN(C)C)cc1`: the growth inhibition was 0.15% in experiment [1]; 32.8% in experiment [2]; 8.4% in experiment [3]; -5.3% in experiment [4]; 39.9% in experiment [5]; 21% in experiment [6].
For `FC(F)(F)c1nc(Cl)c2cn[nH]c2n1`, the growth inhibition in experiment [1] is -8.7%; in experiment [2], 39.6%; in experiment [3], -1.15%; in experiment [4], -16.9%; in experiment [5] it was 25.9%; in experiment [6], -24.4%.
Take `O=C(Cc1cccc2c(=O)cc(-c3ccccc3)oc12)OCCN1CCOCC1`: the growth inhibition in experiment [1] is 18.9%; in experiment [2], 31.4%; in experiment [3], 0.95%; in experiment [4] it was 7.4%; in experiment [5] it was 26.9%; in experiment [6], 29.4%.
Turning to `Cc1ccc(OS(=O)(=O)c2ccccc2)cc1`, the growth inhibition was 36% in experiment [1]; 20.4% in experiment [2]; 49.1% in experiment [3]; -42.6% in experiment [4]; 35.2% in experiment [5]; 36.6% in experiment [6].
